Shown are actives, neighbours in structure and some others; about 0.74% of the full set was active somewhere.
PGK inhibitor: T. brucei PGK inhibition; P07378; PGK/GAPDH coupled, Kinase-Glo luminescence, 60 min; Potency, µM (series often up to 57.5 µM), for inactives: at the highest dose activity change, negative = inhibition, usual class: inhibitors; 0.043% of 380,000 active; note: nearly all actives have a fitted effect of over 60% in size
Target sequence (P07378 whole entry, looked up): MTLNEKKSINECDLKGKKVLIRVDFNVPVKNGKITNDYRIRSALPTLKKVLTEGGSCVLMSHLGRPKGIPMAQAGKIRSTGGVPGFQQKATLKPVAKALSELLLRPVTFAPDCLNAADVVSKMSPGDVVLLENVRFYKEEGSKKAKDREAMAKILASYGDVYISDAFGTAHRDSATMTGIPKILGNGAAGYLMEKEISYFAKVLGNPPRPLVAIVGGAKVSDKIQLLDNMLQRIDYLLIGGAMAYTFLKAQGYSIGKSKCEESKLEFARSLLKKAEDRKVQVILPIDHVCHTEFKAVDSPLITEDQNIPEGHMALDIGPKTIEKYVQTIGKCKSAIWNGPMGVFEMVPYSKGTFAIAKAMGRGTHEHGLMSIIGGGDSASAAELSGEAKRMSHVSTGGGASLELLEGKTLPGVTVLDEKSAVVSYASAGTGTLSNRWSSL
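Luminescent ATP detection (Kinase-Glo Plus) follows a 60-minute room-temperature incubation, with wells lacking PGK as controls. Buffer: 100 mM TEA (pH 7.6), 5 mM MgCl2, 0.01% Tween-20. Coupling enzyme GAPDH (100 nM final) supplies unstable 1,3-BPG in-well.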
FEN1 inhibitor: blocks human flap endonuclease 1 | P39748 | Recombinant FEN1 flap cleavage, fluorescence, 15 min | Potency, µM (highest dose often 114 µM), for inactives: at the highest dose activity change, negative = inhibition, usual class: inhibitors | 0.35% of 390,000 active | AID 588795; note: nearly all actives have a fitted effect of over 65% in size
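FEN1 at 10 nM preincubated with compounds 15 min at room temperature, then flap DNA substrate added at 50 nM final. Signal read at 0 and 15 min; concentration-response fitted with four-parameter Hill equation.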
APE1 inh-1: APE1 (human) endonuclease inhibition; AID 2517; P27695; Potency, µM (highest dose often 65.8 µM), for the others: top-dose activity change, negative = inhibition, usual class: inhibitors; 0.35% of 350,000 active; recombinant APE1, TAMRA/BHQ-2 abasic DNA cleavage fluorescence;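 note: plate controls were vehicle for no effect and reference inhibitor for full effect; nearly all actives have a fitted effect of over 55% in size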
Target sequence (P27695 whole entry, looked up): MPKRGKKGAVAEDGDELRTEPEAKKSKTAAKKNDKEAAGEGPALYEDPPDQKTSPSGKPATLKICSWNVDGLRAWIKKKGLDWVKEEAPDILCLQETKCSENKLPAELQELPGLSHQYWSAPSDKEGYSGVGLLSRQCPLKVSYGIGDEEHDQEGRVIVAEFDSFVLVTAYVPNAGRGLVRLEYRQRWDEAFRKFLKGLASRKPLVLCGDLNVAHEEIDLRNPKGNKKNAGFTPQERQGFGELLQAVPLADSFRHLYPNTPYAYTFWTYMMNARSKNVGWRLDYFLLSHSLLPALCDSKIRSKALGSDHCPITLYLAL
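Quantitative HTS: incision of a TAMRA/BHQ-2 double-stranded substrate bearing a tetrahydrofuran abasic site by 0.75 nM APE1 raises fluorescence. Substrate 50 nM final, added after 15 min compound preincubation at room temperature; progress as third-minus-first kinetic read difference.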
RECQ1 inh-1: inhibitors of human RECQ1 DNA helicase | P46063 | RECQ1 DNA unwinding, red fluorescence kinetic read | Potency, µM (titrated, usually from 57.3 µM), inactives show top-dose activity, negative = inhibition, most hits filed as inhibitors | 0.54% of 240,000 active;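 note: plate controls were vehicle for no effect and no enzyme for full effect; nearly all actives have a fitted effect of over 30% in size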
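RECQ1T1 50 nM; forked duplex (20 bp + 30-nt ss tails) 200 nM, ATP 2 mM final; pH 8.0, 2 mM MgCl2, 2.5 ug/ml poly(dI-dC); 15 min compound preincubation; discontinuous kinetic read over 2 h at RT.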
BLM inh-1: Bloom syndrome helicase (human) inhibition; 0.2% of 350,000 active; recombinant BLM DNA unwinding, fluorescence dequenching; P54132; Potency, µM (titrated, usually from 56.1 µM), for the others: at the top dose activity change, negative = inhibition, most hits filed as inhibitors;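 note: plate controls were vehicle for no effect and no enzyme for full effect; nearly all actives have a fitted effect of over 35% in size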
DNA dye displace: displaces fluorescent dye from DNA, flagging APE1 artifacts | shares compounds with APE1 inh-1 | DNA fluorescent dye displacement counterscreen, fluorescence | Potency, µM (titrated, usually from 28.5 µM), for inactives: top-dose activity change, negative = inhibition, actives largely listed as inhibitors | 7% of 480 active;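 note: loss of thiazole orange fluorescence as the dye is displaced from duplex DNA; 0% = ThO with dsDNA and no compound and -100% = ThO without dsDNA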
Endo IV inh: Endo IV (E. coli) inhibition counter-screen. shares compounds with APE1 inh-1. E. coli Endo IV, fluorogenic AP-site DNA cleavage. Potency, µM (top dose mostly 27.1 µM), without a hit: at the top dose activity change, negative = inhibition, hits mostly inhibitors. 4% of 560 active;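 note: plate controls were uninhibited enzyme wells for no effect and no enzyme buffer wells for full effect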
APE1 inh-2: APE1 (human) endonuclease inhibition, confirmation; Potency, µM (series often up to 57.1 µM), for the others: top-dose activity change, negative = inhibition, most hits filed as inhibitors; purified APE1, fluorogenic abasic-site DNA cleavage; 44% of 750 active; shares compounds with APE1 inh-1; note: nearly all actives have a fitted effect of over 30% in size
APE1 FP: displaces DNA from human APE1 in FP assay; shares compounds with APE1 inh-1; APE1 binding to TAMRA-labelled double-stranded DNA, fluorescence polarization displacement; Potency, µM (highest dose often 28.5 µM), for the others: top-dose activity, negative = inhibition, hits mostly inhibitors; 7% of 480 active
BLM inh-2: confirmation of inhibitors of human Bloom syndrome helicase BLM | shares compounds with BLM inh-1 | BLM DNA unwinding, fluorescence quenching, biochemical | Potency, µM, for inactives: max response, negative = inhibition, most hits filed as inhibitors | 40% of 220 active | AID 2585;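 note: strand separation dequenches TAMRA so unwinding raises red fluorescence; series mostly up to about 69 µM; nearly all actives have a fitted effect of over 45% in size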
RECQ1 inh conf: confirmation of human RECQ1 helicase inhibitors. shares compounds with RECQ1 inh-1. AID 2708. Potency, µM (highest dose often 229 µM), for inactives: at the highest dose activity change, negative = inhibition, most hits filed as inhibitors. 28% of 610 active. RECQ1 helicase DNA unwinding, fluorescence; note: nearly all actives have a fitted effect of over 45% in size
ADP FP counter: displaces ADP in a fluorescence polarization counter-screen for RECQ1 hits. shares compounds with RECQ1 inh-1. ADP fluorescence polarization displacement counterscreen. Potency, µM (highest dose often 228 µM), inactives show at the highest dose activity change, negative = inhibition, most hits filed as inhibitors. 27% of 530 active. AID 2711; note: nearly all actives have a fitted effect of over 45% in size
RECQ1 inh-2: blocks human RECQ1 DNA unwinding; shares compounds with RECQ1 inh-1; recombinant RECQ1 DNA unwinding, red fluorescence; Potency, µM (highest dose often 119 µM), for the others: top-dose activity, negative = inhibition, actives largely listed as inhibitors; 15% of 1,100 active; AID 504841; note: nearly all actives have a fitted effect of over 50% in size
* hit, by the source's call; i = inactive; ? = inconclusive; / = not tested or not shown; ! = not active in a repeat; [ ] = dose if it differs, or a comment. Calls come from the whole dose curve; as a rule, active = well fitted curve in the direction sought with a large enough effect; inconclusive = small, poorly fitted or top-dose-only effect, or another doubt; inactive = no such curve, though single readings can be large; an effect the other way counts as inactive or inconclusive. Unless noted, % is set by controls: 0 for no effect and ±100 for the full control effect; potency is the fitted concentration of half-maximal effect.

SMILES | PGK inhibitor | FEN1 inhibitor | APE1 inh-1 | RECQ1 inh-1 | BLM inh-1 | DNA dye displace | Endo IV inh | APE1 inh-2 | APE1 FP | RECQ1 inh conf | RECQ1 inh-2 | others
O=C(O)CSc1nnc(Cc2ccccc2)n1Cc1ccccc1 | -3% | 11% | 0% | 1% | 1% | / | / | / | / | 12% | / | ADP FP counter=9%
CCOc1ccccc1-c1nnc2n1N=C(c1ccc(OC)c(OC)c1)CS2 | / | / | 10µM* | -7% | 1% | ? | 97%[57.1 µM] | -13% | ? | 7%[69.1 µM] | /
COC(=O)c1ccc(NC(=S)NC2CC(C)(C)NC(C)(C)C2)cc1 | i | -4% | 1% | -12% | -2% | / | / | / | / | / | /
Cc1ccc(NC(=O)CN2C(=O)S/C(=C/c3ccc(O)c([N+](=O)[O-])c3)C2=O)cc1C | ? | ? | ? | ? | 25µM* | / | / | ? | / | / | 22µM*
COc1ccc(CCn2c(O)cc3nn(-c4nc5ccccc5s4)c(=O)c-3c2C)cc1 | i | ? | 32µM* | 25µM* | -27% | ? | 9% | 16µM* | 4% | 20%[114 µM] | -15% | ADP FP counter=-3%[91.9 µM]
COc1cccc2c1NC(C(=O)O)C1CC=CC21 (stereo not given) | ? | 25µM* | 11µM* | 8.9µM* | 16µM* | ? | -11% | 16µM* | -48% | / | ?
CC(=O)[C@]1(O)Cc2c(O)c3c(c(O)c2[C@@H](O[C@H]2C[C@H](N)[C@H](O)[C@H](C)O2)C1)C(=O)c1ccccc1C3=O | i | / | 20µM* | 28µM* | -56% | i | i | 16µM* | 2.8µM* | 35µM* | / | BLM inh-2=-72%;ADP FP counter=0.56µM*
CC(=O)Nc1ccc(NC(=O)C(OC(=O)c2ccccc2)C(OC(=O)c2ccccc2)C(=O)O)cc1 (stereo not given) | 5% | -1% | 2% | -5% | -3% | / | / | / | / | 17% | / | ADP FP counter=?
O=C(NC1CC1)c1cc(-c2ccco2)nc2ccccc12 | ? | ? | 11µM* | 20µM* | 14µM* | ? | ? | 25µM* | 224% | 20µM* | / | BLM inh-2=20µM*;ADP FP counter=56µM*
C=C1c2cccc(O)c2C(O)=C2C(=O)[C@@]3(O)C(O)=C(C(N)=O)C(=O)[C@@H](N(C)C)[C@@H]3[C@@H](O)[C@H]12 | / | / | / | ? | -5%[21.4 µM] | -11% | 24% | -5%[24.4 µM] | ? | ? | / | ADP FP counter=14µM*
COC(=O)c1ccccc1NC(=O)c1noc2c1CCC2 | ? | ? | ? | ? | ? | ? | 24% | 11µM* | ? | / | ?
O=C(/C=C/c1ccc(O)c(O)c1)OC1C(O)CC(OC(=O)/C=C/c2ccc(O)c(O)c2)(C(=O)O)CC1O (stereo not given) | -14% | -2% | ? | -2% | 6% | -7% | 104% | -11%[24.4 µM] | ? | 6% | / | ADP FP counter=-3%
CC(=O)[C@]1(O)Cc2c(O)c3c(c(O)c2[C@@H](O[C@H]2C[C@H](N)[C@H](O)[C@H](C)O2)C1)C(=O)c1c(O)cccc1C3=O | / | / | 25µM* | 28µM* | 28µM* | i | / | 7.9µM* | 1.4µM* | 100µM* | / | ADP FP counter=0.89µM*
COc1ccc(Nc2nnc(-c3ccc(O)cc3)c3ccccc23)cc1C(N)=O | i | ? | 1% | ? | -11% | / | / | / | / | / | -13%
CCc1ccc(-n2c(SCC(=O)N3Cc4ccccc4CC3C(=O)O)nnc2-c2ccncc2)cc1 (stereo not given) | -12% | -3% | -3% | i | 0% | / | / | / | / | 20% | / | ADP FP counter=-6%
COc1ccc(-n2nc3c(=O)[nH][nH]c3cc2=O)cc1 | -15% | ? | ? | -26% | -29% | / | / | ? | / | / | /
COc1ccc(N=Nc2ccc(N)nc2N)cc1 | -7% | 3% | 8% | 1% | -7% | / | / | / | / | / | /
Oc1ccc(-c2cn3c(n2)SCC3)cc1O | ? | ? | 1.6µM* | 2.5µM* | 16µM* | 3% | 95% | 13µM* | -5% | / | 7.1µM* | BLM inh-2=?
Nc1nonc1-c1nc2ccccc2n1CC(=O)Nc1ccccc1C(=O)O | -6% | 2% | / | / | -4% | / | / | / | / | / | /
COc1cc(O)c2c(c1)oc(=O)c1c3cc(O)c(O)cc3oc21 | / | / | 1.8µM* | 2.5µM* | 13µM* | 8.9µM* | 87%[57.1 µM] | 4.5µM* | 1%[57.1 µM] | 14µM* | 2.2µM* | ADP FP counter=45µM*
O=c1/c(=C/c2ccco2)sc2nc(-c3ccccc3Br)nn12 | -9% | 10% | 22µM* | 16µM* | -21% | -1% | 32% | ? | -3% | -12%[114 µM] | ? | ADP FP counter=-6%[91.9 µM]
CC(C)c1nn2c(=O)cc(COC(=O)c3ccc(NC(=O)C4CCCCC4)cc3)nc2s1 | 2% | 1% | / | / | -1% | / | / | / | / | / | /
O=C(CSC1CC(=O)N(CC(c2ccccc2)c2ccccc2)C1=O)Nc1ccc(Cl)cc1 (stereo not given) | 2% | -22% | ? | ? | -13% | 48% | ? | ? | 13% | / | ?
CCc1ccc(C2N=C(N)Nc3nc4ccccc4n32)cc1 (stereo not given) | -7% | -11% | / | / | -1% | / | / | / | / | / | /
CCc1ccc(NC(=O)CSc2nc3ccsc3c(=O)n2CCCCCC(=O)O)cc1 | i | -4% | -1% | i | 2% | / | / | / | / | 10% | / | ADP FP counter=7%

Screens from PubChem.
